PMC13494018
Values without a mark were called inactive. How the calls were made is not given here.

Target: VTCN1, Q7Z7D3
Sequence (Q7Z7D3 whole entry): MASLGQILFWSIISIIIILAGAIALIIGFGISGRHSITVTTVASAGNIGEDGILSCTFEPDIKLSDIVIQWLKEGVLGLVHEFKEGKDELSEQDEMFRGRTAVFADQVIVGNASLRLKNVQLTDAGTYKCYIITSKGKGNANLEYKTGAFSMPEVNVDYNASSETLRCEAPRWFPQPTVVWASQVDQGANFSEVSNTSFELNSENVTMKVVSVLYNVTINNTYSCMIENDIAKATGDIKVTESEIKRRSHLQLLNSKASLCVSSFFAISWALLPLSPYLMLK

Binder | binding in a display sort
design_599_7ce25d4d-e004-4b84-a16f-baf856d943ab_1788_dldesign_0_cycle1_af2pred (protein) MEEERREEGRRLAEELVEKAKKAKELAKSGEKIEEAKKLLKEAREEAKKAAKAGLLTPEELKEVADAIHEAYEAIAEGEAKK | not found
design_600_24101276-ad9d-4944-b73e-53bb160363ad_413_dldesign_0_cycle1_af2pred (protein) ITPEEAKKLMENIAEAAKDMATWNPAAAETIAKSATKRMESIGKKAGIEEEAKKYSEEVKKFAKEVKEKS | not found
design_599_7ce25d4d-e004-4b84-a16f-baf856d943ab_1363_dldesign_0_cycle1_af2pred (protein) GEAEKAARYLKLAEELAAEVKKNYDNAEKLKEIAREAREAAKEAPESVKPVLAKVAQDAYEARAEAERNASLN | not found
design_599_7ce25d4d-e004-4b84-a16f-baf856d943ab_2071_dldesign_0_cycle1_af2pred (protein) GKAKEIAKKGAEELGKALGEEAKVDADIAAEQAEMQPTPELMAEAFKRGAKRIGEKTGKLEKAEEVAKKTVKAIKE | not found
design_599_7ce25d4d-e004-4b84-a16f-baf856d943ab_1925_dldesign_0_cycle1_af2pred (protein) AQAVLDEAKKAADKAIALANQAIALAKTDLAAGKAKMEEALEELTEADYLADKAAKAGATEEAKKVRDKAKAAIDAARATIKAA | not found
design_599_7ce25d4d-e004-4b84-a16f-baf856d943ab_1137_dldesign_0_cycle1_af2pred (protein) GAAAAAAAQEARQAIAEAEFAAAKGDPAAEAALEKAAAAAEKAAAADPEVGAKVKALVDKARAKVAAAKAA | not found
design_599_7ce25d4d-e004-4b84-a16f-baf856d943ab_1672_dldesign_0_cycle1_af2pred (protein) TPSPELAAKITAATDEILELADKNIEEGGENLDEVEKTATEKGKELGMTKLANALIKSAKIGVELQKKTK | not found
design_599_7ce25d4d-e004-4b84-a16f-baf856d943ab_2320_dldesign_0_cycle1_af2pred (protein) SVKSRAESAYVTAAARHAKEKAAADPAYAELYGKVLFGFYDTLDDPSAAEETYALDPELAPKLLEEMEKVGKAAADAELAK | not found
design_599_7ce25d4d-e004-4b84-a16f-baf856d943ab_1823_dldesign_0_cycle1_af2pred (protein) NISEENKKLAAAEQAKFTAEAAIKKVKATTPEEAKKVAEEAIKRLEKLGKVGEEAAKVAKEEIAKLKATAEKVAA | not found
design_599_7ce25d4d-e004-4b84-a16f-baf856d943ab_2233_dldesign_0_cycle1_af2pred (protein) SLVANIGQDIRSEAIAKAKLGGAEGAKEGAELAREAAVAFRKLGEASTPELKELAEKAAEIMERVSERLEEEAKRKAA | not found
design_599_7ce25d4d-e004-4b84-a16f-baf856d943ab_1166_dldesign_0_cycle1_af2pred (protein) AEELYEKAKKLLTEAIFGLADGTINEEEALKAIEEGRKAAEELKKLGDEEKAEELERGVRALEDMIEDIRKAE | not found
design_600_24101276-ad9d-4944-b73e-53bb160363ad_124_dldesign_0_cycle1_af2pred (protein) NEMKKKAEELQKKARKLREVVKKGPKDAAEAKKAAEEAKKVAEEAEKAIEEDPSADPKTIAKLQRAAFSAEAAAKQLEKWL | not found
design_599_7ce25d4d-e004-4b84-a16f-baf856d943ab_1969_dldesign_0_cycle1_af2pred (protein) MKVEEEVKKTKKVAEEAIKRAEEERKKASPELKEETEEVIKKAKEYMEKAEKAVKEGDYEKAKEYAKKMATYASELIALVNAIKH | not found
design_600_24101276-ad9d-4944-b73e-53bb160363ad_358_dldesign_0_cycle1_af2pred (protein) DALAAGIVAAMREDPARGAAAARNAALQYEDDPAAYEAVKAAALAAAAADPAVAAALAAAFDAAAKEVSA | not found
design_600_24101276-ad9d-4944-b73e-53bb160363ad_551_dldesign_0_cycle1_af2pred (protein) GSSAANALADAQRKALKELQAVGKEAEKVSPEAAKKAAEYRDKLLDGETVEEVEAVKEEGLKEVTAMIEKAKAA | not found
design_599_7ce25d4d-e004-4b84-a16f-baf856d943ab_1610_dldesign_0_cycle1_af2pred (protein) DLKEKAKKGIELAKELIEKAKELKKKGDIIGAIAYAERAIHAAEAALKIAKKADPELAKEAKKVLEEAKKELEKIEKE | not found
design_600_24101276-ad9d-4944-b73e-53bb160363ad_105_dldesign_0_cycle1_af2pred (protein) GEEEEKKKKAVEKAKKALEQTKKAADKGTALDPSAKPEFDKIVKEAEKELKKAEEGDAETAKKAAKEAIEEAHKAYELRAEVEAKAIR | not found
design_599_7ce25d4d-e004-4b84-a16f-baf856d943ab_1596_dldesign_0_cycle1_af2pred (protein) DEEIKKKAEELKKKAEELEKEAETANAEELKKLAEEAIKLASKAAQLAEYAPKELAPYAEEVENYVSDIAVKAIQKRREVEEKEKKE | not found
design_599_7ce25d4d-e004-4b84-a16f-baf856d943ab_1749_dldesign_0_cycle1_af2pred (protein) MEKEEELKYGEELLKKAREEAKKKIEKAAKEGKIAEGAQEAIQVINEYSFEAAKKAKKEEVKKKIWEKGKEIKKEVVERAKELVKEQE | not found

Binder | binding in a display sort
design_600_24101276-ad9d-4944-b73e-53bb160363ad_591_dldesign_0_cycle1_af2pred (protein) AEAEYKKAKELLKKAKEALKKNPEEALKLAKEAVEAAKKAAEADPSLAPELGKYAQEALQIISEARFKIS | not found
design_599_7ce25d4d-e004-4b84-a16f-baf856d943ab_2060_dldesign_0_cycle1_af2pred (protein) SSLDKKIAEEALKTAREGRKKVEELVKAGKYEEALALAKELREKMLKVYEELVKEGGTIEGIQAAFSAAMLMESAESYAKTKLEAAK | not found
design_599_7ce25d4d-e004-4b84-a16f-baf856d943ab_1731_dldesign_0_cycle1_af2pred (protein) AAADAKKIQALREKVAEAAALAKDPKTAAEAAKIAKATAKEAKEAAKAATDPAAKKAFAKVAEKAKAVAEEAEKIAKA | not found
design_599_7ce25d4d-e004-4b84-a16f-baf856d943ab_1164_dldesign_0_cycle1_af2pred (protein) GKEEAYKKAKEAAEKALEKAEKALKLAKEGKIEEAAKELAEAQELRAEAEFYANKSDKEKKEELLKLIEEAKKKIKEARKVAKEKA | not found
design_599_7ce25d4d-e004-4b84-a16f-baf856d943ab_1383_dldesign_0_cycle1_af2pred (protein) SEEEKKKKYEEAKKKMEKAGEEALKNVEDGAVVMDALATMREAVHEAEKLSPEYGKEARKLLEKYREEIKKKREEVEKKKAEEEKK | not found
design_599_7ce25d4d-e004-4b84-a16f-baf856d943ab_1357_dldesign_0_cycle1_af2pred (protein) EEEERRREERAREAREAAEEAKALAEKVKANPKATQEEIDKLNQLALQAEVAEEAIREGYAVEAAERRAREALEEAKKIAEEAEKKAA | not found
design_599_7ce25d4d-e004-4b84-a16f-baf856d943ab_1128_dldesign_0_cycle1_af2pred (protein) MLSKEASEVIKKAVKAAKKVAEAGKKLGIGEKAKKEAAKKVEEVADAVVESLEKGKEAAEKFAKEAEVLAKLAKA | not found
design_599_7ce25d4d-e004-4b84-a16f-baf856d943ab_1147_dldesign_0_cycle1_af2pred (protein) DAEKLMKKAKEYAELAKQAKEKGTPSSAQVAEFHAEIAEELAKKAEELDPKYKKEAEEIKKIAKEAKAVGEKADEEILKKIK | not found
design_599_7ce25d4d-e004-4b84-a16f-baf856d943ab_1658_dldesign_0_cycle1_af2pred (protein) EEIQKKNNFLAYAEAAIHAAEAIAKNSDEKTGKALKEEAKKVKEHEDDKEEAIKHLEKAAKIAAGHPGAPILQKRVAKAKAAA | not found
design_600_24101276-ad9d-4944-b73e-53bb160363ad_146_dldesign_0_cycle1_af2pred (protein) SKIYKLYGELTVEILKEKAEEAVELAKEGKAEEAKKYLKEAYERAKARAERLKEIDPEAGKEALKAVEKTYKEYEKELEKAIKEN | not found
design_599_7ce25d4d-e004-4b84-a16f-baf856d943ab_1476_dldesign_0_cycle1_af2pred (protein) GEELEKLKKRAEKLLEEGKKKAKEDPEEGRKVAKEIRAEGKAHPEGKEAFAKAAAEVYQYIAEEEQKERLKKN | not found
design_599_7ce25d4d-e004-4b84-a16f-baf856d943ab_2004_dldesign_0_cycle1_af2pred (protein) DARKKAAELFKEAGKLATEAAKASPEEGKKLAEEAVAKVKEAAKVLGRERIGENFIKQIVAGRKSREIAGYQLEARADAIAA | not found
design_599_7ce25d4d-e004-4b84-a16f-baf856d943ab_1149_dldesign_0_cycle1_af2pred (protein) DVLEKMKELVKEIIEAASKLSPDIAKIFEAAGKVALKKYEEDPEAGIKGAQKLAAVGARVALPDKEAAERLKELAKEVA | not found
design_599_7ce25d4d-e004-4b84-a16f-baf856d943ab_1590_dldesign_0_cycle1_af2pred (protein) MEEAVKKVKELGKEALKRIEEAGKGTPEELEKKSAEVAKEFDAKVEELASKSSPEAAKAILEEAAKARKEMQETYKKALEQAKKNA | not found
design_599_7ce25d4d-e004-4b84-a16f-baf856d943ab_1942_dldesign_0_cycle1_af2pred (protein) KEEIKKIAEEAIEKAENAKTKEQAAEAAKLAAEALKKVGAEKAAKRAEEVAKKAKEGSDSEVPELSKETLILAEQVLFAV | not found
design_599_7ce25d4d-e004-4b84-a16f-baf856d943ab_1912_dldesign_0_cycle1_af2pred (protein) MEKLKELLEKTKELAKKGVEYAKKGDEEKARKYMLEARKYAEEAKKLDPEAGKEAAKIIQEAYEEMAEARFEVN | not found
design_599_7ce25d4d-e004-4b84-a16f-baf856d943ab_2014_dldesign_0_cycle1_af2pred (protein) AELKAKAAIARVEFQAENIIEAGKKNGKEAEKIVKAAEETVKKAKEEIEKDPERAWEIAEKYIRELQEKARELIEKA | not found
design_599_7ce25d4d-e004-4b84-a16f-baf856d943ab_1182_dldesign_0_cycle1_af2pred (protein) AAVEAALAAAEAEFDRAAAFARGAAAAAVKNPKTKAFGEEALKKLDALKAEVAAAKADPEAALKAAKAAAAEAEAIMDEALEANAKA | not found
design_599_7ce25d4d-e004-4b84-a16f-baf856d943ab_2019_dldesign_0_cycle1_af2pred (protein) GEELREKLLKEAEEAVKAAAADVPEMKDRLLAQMEKAKAAPLSKAPTELARLGSLLMAAAFATGSKTAEEAAEIAADAALKLK | not found
